Experimental data taken from the supplement of paper PMC6555819.

Key:
Experiment in all cases: PBM binding z-score (relative to random genomic background probes); higher = stronger binding; sequences stand for … in GC…GCGATTGACAGCGTAGAATGAAGG
[1] = test system: FXR:RXRa (NR concentration 270 nM, RXRa partner concentration 90 nM)
Outline: (§1)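 On custom Agilent 4×180K arrays, double-stranded probes with 34-nt variable regions carried direct-repeat seeds, single-nucleotide variants, half-site ablations or random human genomic background. Ligand-free nuclear receptor dimers were applied for 1 h, and binding was read with antibodies against each partner (one per run). Binding z-scores come from regression-normalized fluorescence, with the random background probes as reference.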

[2] = test system: LXRa:RXRa (NR concentration 270 nM, RXRa partner concentration 90 nM)
Outline: as §1

[3] = test system: LXRa homodimer (NR concentration 270 nM)
Outline: as §1

[4] = test system: LXRb:RXRa (NR concentration 270 nM, RXRa partner concentration 90 nM)
Outline: as §1

[5] = test system: LXRb homodimer (NR concentration 270 nM)
Outline: as §1

[6] = test system: PPARa:RXRa (NR concentration 270 nM, RXRa partner concentration 90 nM)
Outline: as §1

[7] = test system: PPARg:RXRa (NR concentration 180 nM, RXRa partner concentration 90 nM)
Outline: as §1

[8] = test system: PPARg:RXRa 270nM:90nM, anti-RXR (NR concentration 270 nM, RXRa partner concentration 90 nM)
Outline: as §1

[9] = test system: PPARg:RXRa 30nM:10nM, anti-RXR (NR concentration 30 nM, RXRa partner concentration 10 nM)
Outline: as §1

[10] = test system: PPARg:RXRa 90nM:30nM, anti-RXR (NR concentration 90 nM, RXRa partner concentration 30 nM)
Outline: as §1

[11] = test system: PPARg:RXRa DBDmut IVT, anti-RXR (DBD mutation: RXRa K156A/R161A, NR concentration 270 nM, RXRa partner concentration 90 nM)
Outline: as §1

[12] = test system: PPARg:RXRa IVT, anti-PPARg (NR concentration 270 nM, RXRa partner concentration 90 nM)
Outline: as §1

[13] = test system: PPARg DBDmut:RXRa IVT, anti-PPARg (DBD mutation: PPARg1 K132A/R137A, NR concentration 270 nM, RXRa partner concentration 90 nM)
Outline: as §1

[14] = test system: PPARg DBDmut IVT, anti-PPARg (DBD mutation: PPARg1 K132A/R137A, NR concentration 270 nM)
Outline: as §1

[15] = test system: PPARg homodimer (NR concentration 180 nM)
Outline: as §1

[16] = test system: PXR:RXRa (NR concentration 270 nM, RXRa partner concentration 90 nM)
Outline: as §1

[17] = test system: PXR homodimer (NR concentration 270 nM)
Outline: as §1

[18] = test system: RARa:RXR (NR concentration 270 nM, RXRa partner concentration 90 nM)
Outline: as §1

[19] = test system: RARa homodimer (NR concentration 270 nM)
Outline: as §1

[20] = test system: RARb:RXRa (NR concentration 270 nM, RXRa partner concentration 90 nM)
Outline: as §1

| Sequence | PBM binding z-score [1] | PBM binding z-score [2] | PBM binding z-score [3] | PBM binding z-score [4] | PBM binding z-score [5] | PBM binding z-score [6] | PBM binding z-score [7] | PBM binding z-score [8] | PBM binding z-score [9] | PBM binding z-score [10] | PBM binding z-score [11] | PBM binding z-score [12] | PBM binding z-score [13] | PBM binding z-score [14] | PBM binding z-score [15] | PBM binding z-score [16] | PBM binding z-score [17] | PBM binding z-score [18] | PBM binding z-score [19] | PBM binding z-score [20] |
| --- | --- | --- | --- | --- | --- | --- | --- | --- | --- | --- | --- | --- | --- | --- | --- | --- | --- | --- | --- | --- |
| GCGACTGGGGCAAAGCAGGTAACCATAAGGTTGG | -0.15 | -0.576 | -0.622 | -0.339 | -0.997 | 0.96 | 1.1 | 1.08 | -0.433 | 0.285 | 4.21 | 3.7 | -0.574 | -0.498 | -0.0633 | -0.292 | -0.741 | 0.385 | -0.971 | 0.691 |
| TAGCCTAGGTCATGCGCCAGTATACCACGCGAAC | 4.17 | 3.31 | 0.602 | 2.61 | 0.0918 | 3.83 | 2.77 | 3.08 | 0.794 | 1.89 | 1.95 | 3.1 | 1.01 | -0.0835 | 1.11 | 1.61 | -0.142 | 2.54 | -0.948 | 3.76 |
| GCATATAGGTAATACAAGGTGAAAGGCCGATTGT | 0.496 | 1.99 | 0.36 | 0.488 | -0.248 | 1.97 | 2.16 | 2.86 | 1.05 | 2.2 | 3.82 | 3.44 | 0.554 | 0.825 | 0.878 | 0.592 | 0.222 | 1.66 | 0.91 | 0.547 |
| CCTGCTAGGTCATGGTCAGCTATTCTACAGTATG | 3.41 | 2.49 | 0.199 | 1.79 | -0.409 | 3.28 | 2.34 | 2.63 | 0.534 | 1.64 | 4.23 | 3.4 | -0.449 | -0.223 | 2.13 | 1.28 | -0.498 | 2.3 | -0.317 | 3.95 |
| CCTACTGGGCCATCAGGTCATTGAAATCAACGTT | 1.33 | 1.07 | 1.03 | 1.45 | -0.244 | 2.74 | 2.67 | 3.66 | 1.23 | 2.99 | 4.17 | 4.91 | -0.467 | -0.409 | 0.78 | 1.25 | 0.298 | 1.68 | 0.289 | 2.04 |
| GCTCGGAGGACAAGGCCAGAGCTTTGTCCGTAGA | -0.721 | -1.04 | -0.948 | -1.4 | -1.59 | -1.69 | -1.44 | -1.18 | -1.47 | -1.57 | -1.3 | -0.505 | -1.72 | -1.33 | -1.33 | -1.03 | -0.879 | -0.936 | -1.54 | 0.806 |
| GCTGCTAGGTCAGGTTGGTCAGATAACGGGTACG | 1.44 | 0.895 | -0.305 | 0.708 | 0.0296 | 1.5 | 1.03 | 1.12 | -0.213 | 0.38 | 2.83 | 2.3 | -0.406 | -0.502 | 0.742 | 0.425 | -0.0616 | 0.792 | 0.212 | 3.22 |
| ACTAGTTGGTCAGCTGAGGTCAGACACAATTCGG | 2.41 | 1.65 | 1.19 | 2.03 | 0.149 | 2.42 | 0.879 | 1.07 | 0.223 | 0.908 | 1.02 | 1.86 | 0.583 | 0.951 | 1.04 | 4.31 | 0.813 | 2.75 | 0.218 | 2.86 |
| AGAATGAGGCTATTAAGATCAGGGAATTGCGGTC | -0.289 | -0.438 | -0.31 | -0.728 | -0.68 | -0.226 | 0.441 | -0.417 | -0.0887 | -0.313 | 0.775 | 0.484 | 0.528 | -0.351 | -0.817 | -0.436 | -0.252 | -0.197 | -0.295 | 0.119 |
| AGAATGAGGTGATACGTAGATCAGGGAAGAAAGT | 0.335 | -0.0138 | -0.435 | -0.252 | -0.444 | 1.52 | 1.16 | 1.16 | 0.448 | 0.958 | 4.06 | 2.23 | 1.58 | 0.564 | 0.0718 | -0.029 | 0.133 | 0.117 | -0.0248 | 0.411 |
| GGAACGTGGGCAAAGTTGATAGCATCTGTCGACG | -0.58 | -0.566 | -0.508 | -0.667 | -0.939 | 0.742 | 1.45 | 3.26 | 0.952 | 2.7 | -0.0354 | 0.169 | -0.243 | -0.6 | 0.0888 | -0.428 | -0.473 | -0.469 | -0.252 | 0.113 |
| GCTGCTAGGTCAACTGATGTTCAGCTAAAGCTCG | 4.01 | 2.78 | 0.062 | 1.95 | 0.048 | 3.71 | 2.89 | 3.07 | 0.613 | 1.86 | 4.93 | 4.11 | -0.364 | -1.06 | 1.1 | 1.64 | -0.723 | 2.27 | -0.512 | 4.32 |
| GGAACGAGGGCAAATTTGATAGCATCTGTCGACG | 0.712 | 0.506 | -0.407 | 0.682 | 0.0825 | 1.51 | 1.19 | 1.13 | -0.00323 | 0.82 | 3.93 | 2.76 | 0.00863 | -0.28 | 0.201 | 0.608 | 0.0405 | 0.115 | 0.0323 | 2.19 |
| ACTATTAGTTGACTTAGCGCAACCGATACGACGC | -0.246 | -0.156 | 0.033 | -0.0894 | 0.667 | -0.285 | 0.811 | 0.137 | 0.148 | 0.0233 | 0.0649 | 0.107 | 1.97 | 1.39 | -0.0684 | -0.103 | 0.0644 | -0.262 | 0.57 | 0.104 |
